# High-throughput results: PubChem BioAssay, National Center for Advancing Translational Sciences (NCATS)
# Chronic BCR inh: inhibitors of chronic active B-cell receptor signaling | ABC-DLBCL IkBa-CBG/CBR reporter, luminescence ratio, 4 h | Potency, µM (doses to about 46.1 µM), inactives show at the highest dose activity change, negative = inhibition, actives largely listed as inhibitors | actives 0.05% (n = 340,000) | AID 493014; active = well fitted inhibition curve with a large enough effect in the signal ratio, with a control signal flat, not every such curve was filed as active; inconclusive = small, poorly fitted or top-dose-only effect, or effect the other way, or a change in a side signal; the % refers to the signal ratio;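 also: potency is read from the fitted curve at half-maximal effect; plate controls were basal doxycycline-induced cells for no effect and cells given 10 µM MG132 for full effect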
#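 TMD8 ABC-DLBCL cells carrying doxycycline-inducible green luciferase fused to IkappaBalpha plus unfused red luciferase were exposed to compounds (up to 46 uM) for 4 hrs at 37C. Activity came from the overlap-corrected green/red luminescence ratio.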
# DRD3 antagonist: D3 dopamine receptor (human) antagonism. max response, negative = inhibition, %. P35462. D3R cells, DiscoveRx beta-arrestin luminescence, antagonist mode; hits give low values. actives 2.5% (n = 360,000); in the data active = max response below about -50%; inconclusive = no clear call, values can overlap the other calls; also: % is scaled to controls: 0 for no effect and ±100 for the full control effect
# Target sequence (P35462 whole entry, looked up): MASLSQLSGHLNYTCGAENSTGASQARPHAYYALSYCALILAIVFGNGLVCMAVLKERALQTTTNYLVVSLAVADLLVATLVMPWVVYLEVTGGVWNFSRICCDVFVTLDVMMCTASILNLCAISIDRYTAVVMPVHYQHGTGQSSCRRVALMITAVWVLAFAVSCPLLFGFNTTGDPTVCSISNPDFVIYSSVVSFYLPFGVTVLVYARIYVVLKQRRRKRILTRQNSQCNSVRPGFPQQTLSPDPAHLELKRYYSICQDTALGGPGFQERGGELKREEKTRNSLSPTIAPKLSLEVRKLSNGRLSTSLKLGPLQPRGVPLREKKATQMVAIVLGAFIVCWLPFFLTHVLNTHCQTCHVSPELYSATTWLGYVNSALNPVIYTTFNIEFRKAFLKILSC
#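 Cells plated overnight at 1500 cells/well, then exposed to library compounds with dopamine controls for 90 minutes at 37 degrees C. DiscoveRx reagent added for 30–60 minutes at room temperature; luminescence read, quantitative HTS format.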
# D1 ag: human D1 receptor agonism | activation, % at 2 µM | P21728 | HEK293 T-REx D1 cells, calcium flux, agonist mode | actives 1% (n = 360,000) | AID 504660; in the data active = activation above about 30%; also: 0% is about no effect
#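 Agonism was scored from calcium flux recorded over 180 s (1 read/s) after pintool compound addition, following a 10-cycle baseline. Cells were inducible force-coupled HEK293 TREx D1, plated overnight at 30 C and loaded with no-wash calcium dye.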
# D1 antag: blocks dopamine activation of the human D1 receptor; activity change, negative = inhibition, % at 10 µM; AID 504652; actives 3.2% (n = 360,000); P21728; HEK293 TREx D1 cells, calcium flux, dopamine EC80; hits give low values; in the data active = activity change below about -30%; also: % is scaled to controls: 0 for no effect and ±100 for the full control effect
#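 Kinetic fluorescence of a calcium dye serves as the read-out. D1-expressing Hek293 Trex cells, induced overnight at 30 C, are exposed to compound for 180 s before an EC80 dopamine addition, then read 180 s further.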
# DRD3 agonist: activates the human D3 dopamine receptor; P35462; actives 0.58% (n = 410,000); max activation, %; AID 652048; D3R DiscoveRx beta-arrestin cells, luminescence, 90 min; in the data active = max activation above about 30%; also: 0% is about no effect
#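 Cells at 1500/well, incubated overnight, then treated with pinned compounds (dopamine as control) for 90 min at 37 degrees C. DiscoveRx reagent added for 30 - 60 minutes at room temperature; luminescence read.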
# D1 PAM: potentiators of human D1 dopamine receptor. actives 0.036% (n = 360,000). P21728. HEK293 TREx D1 cells, calcium flux, dopamine EC20 potentiation. potentiation, % at 10 µM; in the data active = potentiation above about 30%; also: 0% is about no effect
# * hit, by the source's call; u = inconclusive; x = no result shown. Rows were chosen to be rich in hits. Some 6% of all compounds tested hit in one or more screens of this group.
SMILES,Chronic BCR inh,DRD3 antagonist,D1 ag,D1 antag,DRD3 agonist,D1 PAM
CC1CN(C(=O)CCC(=O)NCc2ccc(Cl)cc2)c2ccccc2O1 (stereo unspecified),1.9%,-27.8,5.2,-83.1*,-11.4,-18.9
Cc1ccc2c(c1)sc(C)[n+]2CCCS(=O)(=O)[O-],u,-85.6*,6.0,-5.3,-22.0,-6.8
O=c1[nH]cnc2scc(C3COc4ccccc4O3)c12 (stereo unspecified),u,-18.0,47.2*,-17.8,-2.5,-2.6
O=C(NC1CC(=O)N(c2cccc(F)c2)C1)c1ccc(Br)o1 (stereo unspecified),-5.1%,x,-0.8,x,-16.6,-1.3
Cc1cccc(C)c1NC1=C(Cl)C(=O)OC1OC(=O)c1ccccc1 (stereo unspecified),-0.1%,0.2,-1.2,-48.5*,-3.1,-1.2
CCCCOC(=O)Cn1c(=O)n(CC(=O)OCCCC)c2ccccc21,5.2%,3.7,1.4,-7.7,-12.5,2.9
Cc1cc2c(=O)[nH]c(N)nc2[nH]1,x,23.8,x,x,2.6,x
COc1cccc(/C=C2\SC(=S)N(CCC(=O)N3CCCCC3CCO)C2=O)c1 (stereo unspecified),u,-13.8,4.6,-31.5*,0.6,-1.0
Cc1cccc(C)c1NC(=O)C(C)n1c(-c2ccc(=O)[nH]c2)nc2ccccc21 (stereo unspecified),x,9.2,x,x,4.9,x
Cc1nn(Cc2ccccc2)c(C)c1NC(=O)c1cc(C(C)C)on1,x,x,7.2,-8.4,-30.0,-0.2
COc1cc(/C=C2\SC(=S)N(C(Cc3ccccc3)C(=O)O)C2=O)ccc1O (stereo unspecified),21.6%,-26.7,47.0*,-9.0,-4.8,2.8
O=[N+]([O-])/C=C\c1ccc(N2CCCC2)c(F)c1,u,10.0,126.7*,18.4,-10.2,-12.2
CC(=O)N1[C@H](C)C=C[C@]1(Cc1ccccc1)C(=O)O,2.0%,8.1,-1.7,-0.5,30.6*,-0.7
COC(=O)[C@]12CCCCC=C1N(Cc1ccc(Cl)cc1Cl)C(=O)[C@H](CC(=O)NCCCN1CCCC1=O)C2,x,0.6,x,x,3.6,x
Cc1cccc(Nc2nn3c(=O)c4cc5c(cc4nc3s2)OCO5)c1,x,x,0.9,36.3,-1.7,-1.3
COc1ccc(NC(=O)Cn2cc(S(=O)(=O)Cc3ccccc3)c3ccccc32)c(OC)c1,-1.8%,37.9,-0.1,-32.1*,4.6,-1.9
CCCCNC(=O)C1(C)CCCCCN1Cc1cc2ccccc2o1 (stereo unspecified),x,19.8,x,x,5.1,x
CCCn1c(N2CCOCC2)nc2c1c(=O)[nH]c(=O)n2C,3.7%,-5.5,4.8,-5.8,-10.5,0.1
CCCc1ccc(C(=O)NC(=O)c2ccccc2O)cc1,u,4.3,21.5,-64.4*,22.9,-5.0
O=C(Nc1ccc(Cc2ccncc2)cc1)c1cccs1,u,-18.9,12.7,1.9,30.8*,-8.3
CN1CCN(c2ncnc3c2c(-c2ccccc2)cn3-c2ccc(F)cc2)CC1,u,-63.3*,1.9,-41.8*,-20.4,-14.1
O=S(=O)(NCCc1ccc(Cl)cc1)c1ccc(N2CCCCS2(=O)=O)cc1,x,x,13.2,-34.8*,-14.0,0.8
CC1=C(c2ccc(C)c(C)c2)S(=O)(=O)N=C1N1CCC(C(=O)NC(C)c2ccccc2)CC1 (stereo unspecified),x,x,2.1,-75.4*,4.3,-6.3
Nc1nnc(SCC(=O)OCC(=O)Nc2ccccc2F)s1,8.0%,-1.7,5.7,-55.8*,-2.4,-1.0
CC(C)c1ccc(NC(=O)C2CCCN2S(=O)(=O)c2ccccc2F)cc1 (stereo unspecified),-1.0%,9.7,4.8,-33.8*,-2.0,-9.9
COc1ccccc1NC(=O)Nc1nc(C(N)C2CCCCC2)cs1 (stereo unspecified),x,u,x,x,-17.2,x
COCCOC(=O)c1c(C)oc2ccc(OCc3cc(C(=O)OC)oc3C)cc12,7.0%,28.4,7.0,7.7,48.3*,-3.1
Cn1c2ccccc2c(=O)c2ccc(NCc3ccc4c(c3)OCO4)cc21,x,-3.2,x,x,16.0,x
CCn1c(C)c(C(C)=O)c(N2CCCCC2)nc1=S,u,-8.8,3.8,-89.2*,4.2,-15.8
COc1ccc(C(CCN2CCOCC2)c2c(OC)cc(OC)c3c(-c4ccccc4)cc(=O)oc23)cc1 (stereo unspecified),u,9.4,x,x,-44.2,x
